Experiment [1] can be described thus: small molecules captured by biotinylated probe aFSTL3 – biochemical, small-molecule microarray, fluorescence 635/667, stem cell growth factor project, primary screen (AID 1064).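 Note: measures binding of the biotinylated anti-FSTL3 antibody to printed compounds.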 Particulars: higher = more signal.
The nature of experiment [2]: binders from COS7 lysate, DM2A8 probe, primary screen, torsin A project, cell lysate, small-molecule microarray, fluorescence 635/667 (AID 1065). Particulars: higher = more signal, COS7 lysate expressing mutant human TOR1A.
The nature of experiment [3]: small molecules captured by biotinylated probe aFGF2 – biochemical, small-molecule microarray, fluorescence 635/667, stem cell growth factor project, primary screen (AID 1067).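 Note: measures binding of biotinylated aFGF2 protein to printed compounds on slides; z-score merges feature fluorescence and signal-to-noise across triplicate slides.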 The following applies: higher = more signal.
Experiment [4] in a line: small molecules captured by biotinylated probe aFGF10 – biochemical, small-molecule microarray, fluorescence 635/667, stem cell growth factor project, primary screen (AID 1071).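 Note: score merges 667 nm spot intensity and signal to noise from triplicate slides.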 Particulars: higher = more signal.
The target in experiment [5] is Neurogenic locus notch homolog protein 2 (Homo sapiens) (UniProt Q04721). Briefly: small molecules binding Notch2 protein – biochemical, small-molecule microarray, 635 nm fluorescence, stem cell growth factors, primary screen (AID 1073). The following applies: higher = more signal.
For experiment [6], the target named is Pro-neuregulin-1, membrane-bound isoform (Homo sapiens) (UniProt Q02297). Briefly: small molecules binding neuregulin-1 protein – biochemical, small-molecule microarray, fluorescence 635/667, psychiatric disease protein project, primary screen (AID 1075).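 Note: score combines 667 nm spot fluorescence with signal to noise.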 Particulars: NRG1 binding, 635 nm fluorescence, higher = more signal.
Sequence of Pro-neuregulin-1, membrane-bound isoform (Homo sapiens) (Q02297 whole entry, looked up, the tested form may be a part, canonical isoform): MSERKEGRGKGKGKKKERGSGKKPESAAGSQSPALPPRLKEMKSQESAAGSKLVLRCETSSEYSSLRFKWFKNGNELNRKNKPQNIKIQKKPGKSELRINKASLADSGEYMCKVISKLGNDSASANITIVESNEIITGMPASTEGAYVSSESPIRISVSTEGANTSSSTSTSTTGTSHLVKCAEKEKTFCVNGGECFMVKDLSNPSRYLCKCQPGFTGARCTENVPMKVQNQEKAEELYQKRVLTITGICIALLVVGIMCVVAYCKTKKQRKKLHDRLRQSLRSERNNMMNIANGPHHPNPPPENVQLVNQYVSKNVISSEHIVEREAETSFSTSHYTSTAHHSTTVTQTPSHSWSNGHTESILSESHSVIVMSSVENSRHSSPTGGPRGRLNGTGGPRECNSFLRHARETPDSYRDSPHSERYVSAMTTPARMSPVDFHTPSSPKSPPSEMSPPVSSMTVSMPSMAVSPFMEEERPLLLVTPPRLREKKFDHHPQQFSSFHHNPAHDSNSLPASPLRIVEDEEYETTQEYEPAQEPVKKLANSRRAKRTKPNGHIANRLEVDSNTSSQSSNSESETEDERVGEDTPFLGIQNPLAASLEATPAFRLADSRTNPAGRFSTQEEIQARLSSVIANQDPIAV
The test system of experiment [7] is Neuregulin-1 EGF-like domain. Briefly: small molecules binding NRG1 EGF domain – biochemical, small-molecule microarray, 635 nm fluorescence, primary screen (AID 1081).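 Note: binding of the protein to compounds printed on small-molecule microarray slides.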 Particulars: higher = more signal.
A short description of experiment [8]: FRG1 expression reporter modulators in myotubes – cell-based, C2C12 myotubes, firefly/Renilla luciferase, luminescence, FRG1 inhibition for FSHD, primary screen (AID 1084). Particulars: FRG1 promoter luciferase, higher = more signal, called active from +8 up or from −8 down.
Experiment [9] in a line: small molecules captured by biotinylated probe aFST – biochemical, small-molecule microarray, fluorescence 635/667, stem cell growth factor project, primary screen (AID 1086).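 Note: score merges 667 nm fluorescence with signal-to-noise of each printed compound spot.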 The following applies: higher = more signal.
The nature of experiment [10]: binders of probe aHhip on microarray, primary screen, stem cell growth factor project, biochemical, small-molecule microarray, fluorescence 635/667 (AID 1087).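 Note: score merges spot fluorescence at 667nm with spot signal to noise ratio.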 The following applies: higher = more signal.
The subject of experiment [11] is PRMT1 (protein arginine N-methyltransferase 1). Put plainly: small molecules binding arginine methyltransferase PRMT1 – biochemical, small-molecule microarray, 635 nm fluorescence, primary screen (AID 1088).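 Note: binding of Prmt1 protein to compounds spotted on small-molecule microarray slides.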 The following applies: higher = more signal.
Experiment [12] can be described thus: growth effects on S. cerevisiae YJM789 – YJM789 clinical isolate, OD600, 24 h, basal, primary screen (AID 1089).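 Note: growth of clinical yeast isolate S. cerevisiae YJM 789 seeded 1000 cells per well; test concentration not given here.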 The following applies: higher = more signal, called active from +8 up or from −8 down.
Experiment [13] in a line: S. pombe growth modifiers, basal conditions – strain 972, OD600, 24 h, no modulator, primary screen (AID 1090).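 Note: basal condition with compound alone and no growth modifier present; test concentration not given here.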 The following applies: S. pombe 972 growth, higher = more signal, called active from +8 up or from −8 down.
Experiment [14] can be described thus: budding yeast growth modifiers under rapamycin – strain BY4716, OD600, 96 h, primary screen (AID 1091). Note: test concentration not given here. The following applies: S. cerevisiae BY4716 + rapamycin, higher = more signal, called active from +8 up or from −8 down.
Experiment [15] concerns the target Torsin-1A-interacting protein 2 (Homo sapiens) (UniProt Q8NFQ8). Briefly: small molecules binding lysate-expressed LULL1 – cell lysate, human LULL1 lysate, 635/667 nm fluorescence, primary screen (AID 1092).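 Note: probe is lysate of COS7 cells overexpressing human LULL1; score merges per-feature 667 nm fluorescence with signal-to-noise.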 Particulars: small-molecule microarray, hLULL1 lysate binding, 635 nm fluorescence; higher = more signal.
Experiment [16] in a line: optical density change of DRC41 E. coli – strain DRC41, OD650, 24 h, E. coli filamentation project, primary screen (AID 1093).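 Note: MC1000 strain lacking acrAB efflux and sulA so SOS filamentation is blocked; test concentration not given here.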 Particulars: E. coli DRC41 growth, higher = more signal, called active from +8 up or from −8 down.
Experiment [17] can be described thus: probe aLefty2 binding to arrayed compounds – biochemical, biotinylated probe, 635/667 nm fluorescence, primary screen (AID 1094).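 Note: score merges spot fluorescence near 667 nm with spot signal-to-noise ratio.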 Particulars: small-molecule microarray, higher = more signal.
For experiment [18], the system named is Noggin (protein binding on small-molecule microarray). Briefly: small molecules binding Noggin protein – biochemical, 635/667 nm fluorescence, primary screen (AID 1095).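 Note: score merges 667 nm feature fluorescence with signal to noise over triplicate slides.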 Particulars: 635 nm fluorescence, higher = more signal.
The target in experiment [19] is Neurogenic locus notch homolog protein 3 (Homo sapiens) (UniProt Q9UM47). Put plainly: small molecules binding NOTCH3 protein – biochemical, 635/667 nm fluorescence, primary screen (AID 1096). Particulars: small-molecule microarray, 635 nm fluorescence, higher = more signal.
Sequence of Neurogenic locus notch homolog protein 3 (Homo sapiens) (Q9UM47 whole entry, looked up): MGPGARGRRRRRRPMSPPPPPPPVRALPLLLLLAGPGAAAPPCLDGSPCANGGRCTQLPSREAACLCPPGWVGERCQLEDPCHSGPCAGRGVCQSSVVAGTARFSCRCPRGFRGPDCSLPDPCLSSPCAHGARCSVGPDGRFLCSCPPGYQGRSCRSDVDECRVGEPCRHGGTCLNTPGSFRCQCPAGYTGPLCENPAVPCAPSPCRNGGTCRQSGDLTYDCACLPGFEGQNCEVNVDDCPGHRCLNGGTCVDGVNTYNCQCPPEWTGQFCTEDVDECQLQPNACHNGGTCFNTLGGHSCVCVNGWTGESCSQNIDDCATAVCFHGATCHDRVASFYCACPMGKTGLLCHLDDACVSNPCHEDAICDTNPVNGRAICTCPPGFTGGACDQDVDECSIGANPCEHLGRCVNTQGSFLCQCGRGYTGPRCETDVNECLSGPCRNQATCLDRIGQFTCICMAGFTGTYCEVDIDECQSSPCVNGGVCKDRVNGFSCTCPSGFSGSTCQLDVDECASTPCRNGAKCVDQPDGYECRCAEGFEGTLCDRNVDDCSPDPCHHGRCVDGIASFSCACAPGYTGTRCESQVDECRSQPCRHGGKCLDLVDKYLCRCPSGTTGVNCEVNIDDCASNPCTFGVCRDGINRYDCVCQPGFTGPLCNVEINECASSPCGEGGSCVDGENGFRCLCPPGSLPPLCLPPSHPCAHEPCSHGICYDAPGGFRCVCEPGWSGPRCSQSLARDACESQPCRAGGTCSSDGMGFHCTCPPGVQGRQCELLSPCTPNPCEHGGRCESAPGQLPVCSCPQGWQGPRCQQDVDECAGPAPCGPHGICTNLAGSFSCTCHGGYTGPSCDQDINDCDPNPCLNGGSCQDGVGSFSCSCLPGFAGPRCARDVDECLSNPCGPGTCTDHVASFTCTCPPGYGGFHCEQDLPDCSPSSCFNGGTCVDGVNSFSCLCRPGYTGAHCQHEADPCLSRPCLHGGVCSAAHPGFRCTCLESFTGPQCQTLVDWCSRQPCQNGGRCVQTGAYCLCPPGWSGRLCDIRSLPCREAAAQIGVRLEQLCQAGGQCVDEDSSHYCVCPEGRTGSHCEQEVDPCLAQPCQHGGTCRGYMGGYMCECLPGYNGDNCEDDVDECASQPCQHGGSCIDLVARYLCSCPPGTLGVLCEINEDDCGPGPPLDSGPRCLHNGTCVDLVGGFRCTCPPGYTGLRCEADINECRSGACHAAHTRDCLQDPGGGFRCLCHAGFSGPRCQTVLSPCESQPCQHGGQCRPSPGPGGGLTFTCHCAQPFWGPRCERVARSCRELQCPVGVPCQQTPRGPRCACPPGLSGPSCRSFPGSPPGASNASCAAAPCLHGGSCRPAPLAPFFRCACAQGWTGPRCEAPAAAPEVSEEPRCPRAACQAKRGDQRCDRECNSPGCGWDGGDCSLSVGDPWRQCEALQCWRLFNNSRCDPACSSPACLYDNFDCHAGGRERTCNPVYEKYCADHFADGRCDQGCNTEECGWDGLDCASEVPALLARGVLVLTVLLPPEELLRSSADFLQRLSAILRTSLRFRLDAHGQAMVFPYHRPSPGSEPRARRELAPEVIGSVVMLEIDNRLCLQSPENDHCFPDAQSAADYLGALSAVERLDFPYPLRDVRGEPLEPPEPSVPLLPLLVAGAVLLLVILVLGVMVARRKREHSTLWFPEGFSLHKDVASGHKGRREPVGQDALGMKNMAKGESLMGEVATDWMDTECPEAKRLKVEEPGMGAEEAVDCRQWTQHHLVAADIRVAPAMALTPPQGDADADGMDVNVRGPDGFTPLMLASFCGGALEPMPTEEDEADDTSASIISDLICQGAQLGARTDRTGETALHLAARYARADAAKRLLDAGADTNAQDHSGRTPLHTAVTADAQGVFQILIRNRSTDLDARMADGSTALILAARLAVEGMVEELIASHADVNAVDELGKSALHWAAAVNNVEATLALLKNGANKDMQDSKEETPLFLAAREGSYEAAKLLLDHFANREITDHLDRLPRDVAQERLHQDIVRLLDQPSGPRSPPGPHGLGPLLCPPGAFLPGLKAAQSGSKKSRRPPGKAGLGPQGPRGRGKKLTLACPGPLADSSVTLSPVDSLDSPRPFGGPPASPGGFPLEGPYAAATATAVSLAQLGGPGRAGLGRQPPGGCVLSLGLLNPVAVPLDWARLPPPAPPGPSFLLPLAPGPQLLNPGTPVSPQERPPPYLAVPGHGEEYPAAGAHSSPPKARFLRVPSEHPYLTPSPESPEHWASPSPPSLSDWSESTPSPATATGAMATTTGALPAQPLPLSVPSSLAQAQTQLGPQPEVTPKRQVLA
A short description of experiment [20]: probe aEGFR binding to arrayed compounds – biochemical, biotinylated probe, 635/667 nm fluorescence, primary screen (AID 1097).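 Note: probe is a biotinylated anti-EGFR antibody binding compounds printed on slides; score combines fluorescence near 667 nm and signal to noise of each spot.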 Particulars: small-molecule microarray, higher = more signal.

Where “and” joins values, the source holds several entries; their conditions need not be identical. Identical values can stand only once. Some structures have more than one record in an assay (separate samples or runs), and their calls can disagree. Calls of active or inactive are those of the source.

Sequence of Torsin-1A-interacting protein 2 (Homo sapiens) (Q8NFQ8 whole entry, looked up): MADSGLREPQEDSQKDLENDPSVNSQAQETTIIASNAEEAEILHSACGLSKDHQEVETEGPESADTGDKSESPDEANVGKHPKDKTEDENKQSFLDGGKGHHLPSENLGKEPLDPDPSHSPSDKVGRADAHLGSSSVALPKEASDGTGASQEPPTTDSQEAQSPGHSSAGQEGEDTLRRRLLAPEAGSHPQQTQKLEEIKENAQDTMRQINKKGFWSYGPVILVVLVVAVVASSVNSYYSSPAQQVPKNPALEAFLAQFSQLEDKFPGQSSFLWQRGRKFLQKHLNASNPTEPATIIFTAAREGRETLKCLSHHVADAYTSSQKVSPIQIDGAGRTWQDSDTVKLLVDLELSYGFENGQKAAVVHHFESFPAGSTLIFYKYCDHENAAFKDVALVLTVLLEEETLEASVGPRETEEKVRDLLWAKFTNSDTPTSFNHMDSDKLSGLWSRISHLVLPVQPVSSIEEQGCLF

Turning to `C=C[C@@H](C)[C@@H](O)c1ccc(O)c2ccccc12`, the composite z-score in experiment [1] was 0.306 and 0.254; in experiment [2], -0.54 and -0.797; in [3], -0.105 and -0.154; in experiment [4] it was -0.262 and -0.0511; in experiment [5], -1.51 and -1.17; in experiment [6], -0.775 and -0.178. Further, the composite z-score is -0.377 and 0.98 in [7]; -0.774 and -0.854 in experiment [9]; -0.287 and -0.184 in experiment [10]; -1.15 and -0.5 in [11]; -0.414 and 0.384 in [15]; -0.239 and -0.107 in experiment [17]. The composite z-score in experiment [18] was -0.803 and -0.326; in [19], -1.25 and -0.933; in [20], -0.321 and -0.314. The z-score in experiment [8] was 1.07 (inactive) and 0.849 (inactive); in experiment [12], -5.87 (inactive) and -14.6 (active); in experiment [13], -19.1 (active) and -19.4 (active); in experiment [14] it was 3.53 (inactive) and 5.23 (inactive); in [16], -0.113 (inactive) and 1.61 (inactive).

For the compound `CC[C@@H]1C(Sc2ccccc2)C(C(=O)O)[C@H](c2ccc(C)cc2)N1S(=O)(=O)c1ccc(C)cc1` (stereo not given in full), the composite z-score in [1] is 0.249 and -0.499; in experiment [2], 0.364 and -0.0981; in experiment [3], 0.0013 and 0.166; in experiment [4], 0.579 and 0.288; in experiment [5] it was 1.56 and 1.12; in [6] it was 1.82 and 1.91. In addition, the composite z-score was 1.39 and 1.2 in [7]; 0.254 and 1.05 in experiment [9]; -0.179 and -0.0994 in experiment [10]; 1.25 and 1.49 in [11]; 2.66 and 3.19 in experiment [15]; 0.149 and -0.0615 in [17]. Besides, the composite z-score in experiment [18] was -0.0727 and -0.216; in experiment [19], 1.11 and 1.07; in experiment [20], -0.0025 and -0.114. Besides, the z-score was -3.66 (inactive) and -3.89 (inactive) in experiment [8]; -0.768 (inactive) and -2.59 (inactive) in experiment [12]; 0.796 (inactive) and -0.975 (inactive) in experiment [13]; -0.451 (inactive) and -0.576 (inactive) in [14]; -0.889 (inactive) and -0.743 (inactive) in [16].

With `CCOC(=O)c1ccc(NC(=O)O[C@H]2[C@H](OC(=O)Nc3ccccc3)[C@H](OC(=O)Nc3ccccc3)[C@@H](OC)O[C@@H]2CO)cc1`, the composite z-score is 0.496 and 0.0126 in experiment [1]; 1.19 and 1.58 in experiment [2]; 0.171 and 0.0495 in experiment [3]; 1.2 and 0.986 in [4]; 1.44 and 0.73 in [5]; 1.68 and 1.8 in [6]. Also, the composite z-score in experiment [7] is 1.3 and 1.35; in experiment [9], 1.18 and 0.937; in experiment [10], -0.24 and -0.141; in [11] it was 1.53; in experiment [15], 3.01 and 3.02; in [17], 0.375 and 0.0544. The composite z-score in [18] was 0.536 and 1.04; in experiment [19], 1.04 and 1.05; in [20], 0.445 and -0.0118. Besides, the z-score in experiment [8] is 0.822 (inactive) and -1.03 (inactive); in experiment [12] it was 1.65 (inactive) and 0.863 (inactive); in [13] it was 1.87 (inactive) and 1.43 (inactive); in [14], -1.19 (inactive) and 8.89 (active); in [16], 0.626 (inactive) and 0.455 (inactive).

Regarding `COC(=O)[C@@]1(Cc2ccc(F)cc2)[C@H]2c3cc(C(=O)N4CCCC4)n(Cc4c(CO)[nH]cc(C)c4=O)c3C[C@H]2CN1C(=O)c1ccccc1`, the composite z-score in experiment [1] was 1.8 and 0.692; in [2], -0.101 and -1.02; in [3], 0.775 and -0.0485; in [4] it was 1.22 and 0.774; in [5] it was 1.43 and 1.42; in experiment [6] it was 1.92 and 1.21. Further, the composite z-score in [7] is 1.31 and 1.1; in experiment [9], 1.54 and 0.659; in experiment [10] it was 1.42 and 0.314; in experiment [11], 0.519 and 0.355; in [15] it was 3.29 and 3.28; in [17], 1.33 and 0.155. The composite z-score in experiment [18] is 0.0162 and -0.629; in [19], 0.335 and 0.422; in [20], 0.985 and 0.0594. Besides, the z-score in [8] is 1.78 (inactive) and -0.112 (inactive); in experiment [12] it was 0.786 (inactive) and 1.14 (inactive); in experiment [13] it was 1.36 (inactive) and 1.39 (inactive); in [14], 0.925 (inactive) and 1.59 (inactive); in experiment [16], -0.633 (inactive) and -0.87 (inactive).

Source of the values: PubChem BioAssay.
